Our source for the binding signal values is article PMC5700166.

Holding throughout (assay): protein-binding microarray (PBM); PBM: ~300 nM protein, 6 mM HEPES pH 7.8, 80 mM KCl, 0.5 mM EDTA, 0.5 mM EGTA, 6% glycerol, 35 ng/ul poly-dIdC, 1% milk, 1 h, room temperature; Ap Aiptasia and Nv Nematostella (sea anemones) / Co Capsaspora / Aq Amphimedon (sponge) / Dm Drosophila / Hu human; RHD is the Rel homology domain; high values mean tight binding
Holding throughout (conditions): dsDNA, one strand shown

Test [1] addresses T1, GST-Ap-NF-kB RHD (Exaiptasia pallida (Aiptasia), UniProt A0A913YAJ5 2-422).
T1 sequence: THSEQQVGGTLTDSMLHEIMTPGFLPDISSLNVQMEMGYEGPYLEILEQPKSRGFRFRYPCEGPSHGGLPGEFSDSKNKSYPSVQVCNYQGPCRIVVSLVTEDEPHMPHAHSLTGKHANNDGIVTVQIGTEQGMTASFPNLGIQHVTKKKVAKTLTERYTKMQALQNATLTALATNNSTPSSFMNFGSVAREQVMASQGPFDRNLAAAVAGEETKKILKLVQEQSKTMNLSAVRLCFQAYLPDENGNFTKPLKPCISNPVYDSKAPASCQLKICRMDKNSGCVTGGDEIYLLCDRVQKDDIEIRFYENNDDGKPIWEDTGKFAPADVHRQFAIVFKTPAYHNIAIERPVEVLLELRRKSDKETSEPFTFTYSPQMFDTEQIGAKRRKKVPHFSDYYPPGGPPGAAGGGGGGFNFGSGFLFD

The target in test [2] is T2, GST-Nv-NF-kB (Cys allele) (Nematostella vectensis, UniProt E5G601 2-411).
T2 sequence: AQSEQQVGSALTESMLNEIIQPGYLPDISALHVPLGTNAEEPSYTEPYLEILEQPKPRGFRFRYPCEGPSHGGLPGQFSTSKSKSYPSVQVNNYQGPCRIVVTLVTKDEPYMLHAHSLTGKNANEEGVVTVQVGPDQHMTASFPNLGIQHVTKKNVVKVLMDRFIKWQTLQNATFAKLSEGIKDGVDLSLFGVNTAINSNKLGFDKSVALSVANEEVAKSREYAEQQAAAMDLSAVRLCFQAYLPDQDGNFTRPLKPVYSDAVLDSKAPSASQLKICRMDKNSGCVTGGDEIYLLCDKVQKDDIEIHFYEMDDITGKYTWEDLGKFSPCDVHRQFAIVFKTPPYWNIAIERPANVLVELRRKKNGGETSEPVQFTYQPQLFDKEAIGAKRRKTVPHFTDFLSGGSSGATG

Test [3] addresses T3, GST-Nv-NF-kB (Ser allele) (Nematostella vectensis, UniProt A7UNT2 2-411).
T3 sequence: T2 sequence with Q21R, C66S, S207N, E215Q, V217A, E225K, A268E, D399E

For test [4], the target named is T4, GST-Co-NF-kB (Capsaspora owczarzaki, UniProt F1ARL5 200-546).
T4 sequence: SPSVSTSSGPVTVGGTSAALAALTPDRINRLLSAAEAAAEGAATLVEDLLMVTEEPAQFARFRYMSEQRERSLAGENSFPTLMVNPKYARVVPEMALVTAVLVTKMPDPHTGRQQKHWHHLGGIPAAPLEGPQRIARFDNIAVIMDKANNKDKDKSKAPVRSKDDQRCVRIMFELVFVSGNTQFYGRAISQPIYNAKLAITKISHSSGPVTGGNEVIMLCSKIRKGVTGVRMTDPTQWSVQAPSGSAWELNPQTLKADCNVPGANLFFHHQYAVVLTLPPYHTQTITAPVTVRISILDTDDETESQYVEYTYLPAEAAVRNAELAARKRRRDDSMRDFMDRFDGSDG

Test [5] has as its target T5, GST-Dm-Relish (Drosophila melanogaster, UniProt Q94527 99-473).
T5 sequence: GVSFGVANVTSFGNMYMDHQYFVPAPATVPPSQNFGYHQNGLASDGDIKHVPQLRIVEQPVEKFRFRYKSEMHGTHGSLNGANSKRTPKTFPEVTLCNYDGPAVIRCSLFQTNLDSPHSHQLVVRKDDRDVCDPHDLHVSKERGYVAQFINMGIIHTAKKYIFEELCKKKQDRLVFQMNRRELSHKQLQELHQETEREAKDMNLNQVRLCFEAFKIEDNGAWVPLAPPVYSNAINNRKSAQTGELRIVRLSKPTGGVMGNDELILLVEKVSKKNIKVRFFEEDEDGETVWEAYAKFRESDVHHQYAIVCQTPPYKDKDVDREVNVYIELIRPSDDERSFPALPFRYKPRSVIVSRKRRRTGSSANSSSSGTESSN

The target in test [6] is T6, GST-Aq-NF-kB (Amphimedon queenslandica, UniProt A9Y5G7 2-389).
T6 sequence: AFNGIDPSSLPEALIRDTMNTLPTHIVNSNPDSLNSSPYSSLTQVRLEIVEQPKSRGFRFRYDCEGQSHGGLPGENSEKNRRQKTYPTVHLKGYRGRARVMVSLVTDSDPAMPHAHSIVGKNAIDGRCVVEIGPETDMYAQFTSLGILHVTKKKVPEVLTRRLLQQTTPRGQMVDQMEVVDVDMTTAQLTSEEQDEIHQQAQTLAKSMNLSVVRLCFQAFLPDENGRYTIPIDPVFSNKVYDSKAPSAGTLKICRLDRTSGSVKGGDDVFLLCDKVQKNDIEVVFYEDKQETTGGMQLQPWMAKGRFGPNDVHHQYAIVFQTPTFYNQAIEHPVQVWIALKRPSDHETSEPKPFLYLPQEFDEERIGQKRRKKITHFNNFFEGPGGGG

Test [7] concerns the target GST-Hu-p50 (Homo sapiens, UniProt P19838 7-356).

Substitutions are numbered along the chain they refer to.

Chain of GST-Hu-p50 (P19838 7-356): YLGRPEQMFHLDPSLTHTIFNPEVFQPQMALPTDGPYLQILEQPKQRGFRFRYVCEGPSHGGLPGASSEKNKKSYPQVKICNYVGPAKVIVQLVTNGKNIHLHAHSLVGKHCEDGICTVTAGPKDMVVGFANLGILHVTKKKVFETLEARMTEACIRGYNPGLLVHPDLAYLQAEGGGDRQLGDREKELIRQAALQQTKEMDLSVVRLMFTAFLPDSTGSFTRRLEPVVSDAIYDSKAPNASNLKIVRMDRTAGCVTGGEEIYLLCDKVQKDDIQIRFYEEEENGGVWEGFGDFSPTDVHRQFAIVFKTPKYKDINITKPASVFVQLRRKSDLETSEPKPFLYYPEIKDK

Take “CCGATTAACATCAGGGGGTTGGATGATGTTAATCGGGTCTTGATTCGCTTGACGCTGCTG”: the binding signal in test [1] is 4.25 z-score; in test [2], 3.25 z-score; in test [3] it was 4.6 z-score; in test [4], 2.05 z-score; in test [5] it was 4.45 z-score; in test [6], 3.38 z-score. The binding signal in test [7] was determined as 4.51 z-score.
On to “CCGATTAACATCAGGACAACCCCTGATGTTAATCGGGTCTTGATTCGCTTGACGCTGCTG”, for which the binding signal in test [1] was found to be 3.21 z-score; in test [2] it was 3.16 z-score; in test [3], 1.17 z-score; in test [4], 1.02 z-score; in test [5], 2.63 z-score; in test [6] it was 5.78 z-score. The sequence also came in with a binding signal in test [7] of 2.98 z-score.
Consider “CCGATTAACATCAAAATATCCCCTGATGTTAATCGGGTCTTGATTCGCTTGACGCTGCTG”, for which the binding signal turned out to be 8.8 z-score in test [1]; 9.37 z-score in test [2]; 11 z-score in test [3]; 5.38 z-score in test [4]; 8.53 z-score in test [5]; 7.25 z-score in test [6]. The same sequence displayed a binding signal in test [7] of 7.09 z-score.
On to “CCGATTAACATCAGGATTTACCCTGATGTTAATCGGGTCTTGATTCGCTTGACGCTGCTG”, for which the binding signal worked out at 3.04 z-score in test [1]; 4.29 z-score in test [2]; 3.54 z-score in test [3]; 1.85 z-score in test [4]; 5.15 z-score in test [5]; 6.67 z-score in test [6]. In test [7], the binding signal worked out at 3.39 z-score.
As for “CCGATTAACATCAAGGGAATGCCTGATGTTAATCGGGTCTTGATTCGCTTGACGCTGCTG”, the binding signal came to 2.72 z-score in test [1]; 3.58 z-score in test [2]; 2.83 z-score in test [3]; 1.06 z-score in test [4]; 2.97 z-score in test [5]; 4.2 z-score in test [6]. Besides, the binding signal in test [7] is 1.87 z-score.
As to “CCGATTAACATCAGGGGATCTTATGATGTTAATCGGGTCTTGATTCGCTTGACGCTGCTG”, the binding signal stood at 7.32 z-score in test [1]; 7.01 z-score in test [2]; 7.89 z-score in test [3]; 3.1 z-score in test [4]; 6.67 z-score in test [5]; 6.41 z-score in test [6]. The same sequence showed a binding signal in test [7] of 6.06 z-score.
For “CCGATTAACATCAACGAAACCCCTGATGTTAATCGGGTCTTGATTCGCTTGACGCTGCTG”, the binding signal in test [1] worked out at 3.65 z-score; in test [2], 2.45 z-score; in test [3], 2.84 z-score; in test [4] it was 1.39 z-score; in test [5] it was 4.41 z-score; in test [6] it was 2.77 z-score. For the same sequence, the binding signal in test [7] came to 3.87 z-score.
Regarding “CCGATTAACATCAAGGGGAAGGGTGATGTTAATCGGGTCTTGATTCGCTTGACGCTGCTG”, the binding signal in test [1] came out at 4.52 z-score; in test [2] it was 5.48 z-score; in test [3], 5.81 z-score; in test [4] it was 3.95 z-score; in test [5], 2 z-score; in test [6], 4.16 z-score. The same sequence came in with a binding signal in test [7] of 4.32 z-score.
With “CCGATTAACATCAGGGGAAGTTATGATGTTAATCGGGTCTTGATTCGCTTGACGCTGCTG”, the binding signal in test [1] was 7.14 z-score; in test [2] it was 9.1 z-score; in test [3] it was 9.37 z-score; in test [4], 7.7 z-score; in test [5], 7.34 z-score; in test [6], 7.08 z-score. The sequence further showed a binding signal in test [7] of 6.64 z-score.
“CCGATTAACATCAATATAACCCCTGATGTTAATCGGGTCTTGATTCGCTTGACGCTGCTG”: the binding signal was 3.99 z-score in test [1]; 2.48 z-score in test [2]; 2.08 z-score in test [3]; 2.11 z-score in test [4]; 2.05 z-score in test [5]; 2.37 z-score in test [6]. The binding signal in test [7] worked out at 2.73 z-score.
With “CCGATTAACATCAGGGTTCCCCATGATGTTAATCGGGTCTTGATTCGCTTGACGCTGCTG”, the binding signal is 6.72 z-score in test [1]; 5.05 z-score in test [2]; 5.17 z-score in test [3]; 5.37 z-score in test [4]; 7.85 z-score in test [5]; 4.21 z-score in test [6]. The binding signal in test [7] is 3.83 z-score.
Take “CCGATTAACATCAAACTTCCCCTTGATGTTAATCGGGTCTTGATTCGCTTGACGCTGCTG”: the binding signal in test [1] was found to be 6.88 z-score; in test [2] it was 9.28 z-score; in test [3] it was 9.81 z-score; in test [4] it was 5.46 z-score; in test [5] it was 7.55 z-score; in test [6], 7.66 z-score. Besides, in test [7], the binding signal came out at 6.98 z-score.
